TGFb inhibitor: TGF-b pathway inhibition. HepG2 CAGA-GFP TGF-b/SMAD3 reporter, GFP fluorescence, 18 h; TGF-beta stimulated, 500 pg/mL final. Potency, µM (titrated, usually from 46.1 µM), actives largely listed as inhibitors. actives 1.2% (n = 410,000). AID 588855; note: nearly all actives have a fitted effect of over 65% in size
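Cell-based qHTS in HEPG2 carrying a CAGA-GFP Smad reporter; compounds added before 500 pg/mL final TGF-beta, 18 h incubation at 37 degrees C, GFP fluorescence quantified per cell by imaging cytometry.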
IL1B secr inh: inflammasome signaling inhibition, IL-1 beta readout; THP-1 LPS/ATP IL-1B secretion, AlphaLISA, 16 h; hits give low values; activity change, % at 57.5 µM; actives 4.7% (n = 360,000); in the data active = activity change below about -50%; inconclusive = mostly about -30% to -49%
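Secreted IL-1B measured by AlphaLISA bead assay after 16 h compound exposure of THP-1 cells; compounds (final up to 57.5 uM) added 1 h before LPS (250 ng/mL) and ATP (1.25 mM) stimulation; lower signal means less secretion.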
Giardia killer: Giardia lamblia killing. AID 540267. actives 0.15% (n = 340,000). Giardia lamblia trophozoite viability. activity change, % at 7.66 µM, hits read low; in the data active = activity change below about -80%; inconclusive = between about -30% and that limit;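 note: parasites exposed to compound for two days anaerobically before the ATP read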
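Killing of trophozoites was scored by loss of ATP luminescence after a 48 hrs anaerobic exposure to compounds at 37 deg C, using 100 cells per well.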
HepG2 tox: HepG2 cytotoxicity, counter-screen for TGF-b inhibitors; AID 588856; actives 0.76% (n = 410,000); Potency, µM (titrated, usually from 46.1 µM), most hits filed as cytotoxic; HepG2 CAGA-GFP viability, ATP luminescence, 18 h
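CellTiter-Glo luminescence gave cytotoxicity after 18 hours at 37 degrees C. The cells were HepG2 CAGA-GFP in 1% FBS DMEM, stimulated with 500 pg/mL TGF-beta after compound addition. %Activity was normalised to no-cell wells (complete cell-killing) and DMSO (no toxicity), and curves were fitted and classified.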
HT1080-NT tox: kills 2HG-producing HT-1080-NT fibrosarcoma cells; HT-1080-NT fibrosarcoma viability, CellTiter-Glo ATP luminescence, 48 h; Potency, µM (series often up to 46.1 µM), usual class: cytotoxic; actives 1.6% (n = 360,000);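 note: NT is the 2HG producing partner of a matched IDH1 knockdown line; nearly all actives have a fitted effect of over 55% in size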
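Luminescent CellTiter-Glo readout after 48 hours of compound exposure at 37 degrees C defined viability of HT-1080-NT cells. Activity was normalized to DMSO wells and cell-free media wells; concentration-response curves were fitted and assigned curve classes.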
HT1080 IDH1KD tx: kills HT-1080 cells with IDH1 knockdown. AID 686971. HT-1080 IDH1 knockdown viability, ATP luminescence, 48 h. actives 2% (n = 360,000). Potency, µM (top dose mostly 46.1 µM), hits mostly cytotoxic
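Assay cells: HT-1080 with IDH1 knockdown, 750 per well, RPMI/5% FBS. Exposure: 48 h at 37 °C following 2 h pre-incubation. Read: CellTiter-Glo luminescence; fitted concentration-response, curve class assigned.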
A number is an active result. The list is not random: actives were taken first. Their share in the collection is about 6.5%. Unless noted, calls come from the whole dose curve; as a rule, active = well fitted curve in the direction sought with a large enough effect; inconclusive = small, poorly fitted or top-dose-only effect, or another doubt; inactive = no such curve, though single readings can be large; an effect the other way counts as inactive or inconclusive.

What do the screens show for `Cc1ccc(-n2ncc3c(NCCCN(C)C)ncnc32)cc1Cl`?
TGFb inhibitor: inconclusive; HepG2 tox: 12.6µM

How did Cc1oc(-c2ccc(Cl)cc2)nc1CN1CCC(C(=O)NCc2cccnc2)CC1 do in these assays?
TGFb inhibitor: inactive; IL1B secr inh: -58; Giardia killer: inactive; HepG2 tox: inactive; HT1080-NT tox: inactive; HT1080 IDH1KD tx: inactive

Results for Cc1ccc(N2CC(NC(=O)C3CCCCC3)CC2=O)cc1C (stereo unspecified) ?
TGFb inhibitor: inactive; HepG2 tox: inactive

What do the screens show for `CCc1ccc(Nc2ncc3c(n2)CC(C)CC3=O)cc1` (stereo unspecified)?
TGFb inhibitor: inactive; IL1B secr inh: inactive; Giardia killer: inactive; HepG2 tox: inactive; HT1080-NT tox: inactive; HT1080 IDH1KD tx: inactive

Results for CCOC(=O)c1oc2ccccc2c1CN1CCCCC1 ?
TGFb inhibitor: inactive; IL1B secr inh: inactive; Giardia killer: inactive; HepG2 tox: inactive; HT1080-NT tox: inactive; HT1080 IDH1KD tx: inactive

Results for CCc1ccc(-n2c(=O)c3cccnc3n2CC(=O)Nc2ccccc2C(F)(F)F)cc1 ?
TGFb inhibitor: inconclusive; HepG2 tox: 11µM

What do the screens show for `Cc1cc(C)n2nc(C(=O)OCCOc3cccc(Br)c3)nc2n1`?
TGFb inhibitor: inactive; IL1B secr inh: inactive; Giardia killer: inactive; HepG2 tox: inactive; HT1080-NT tox: inactive; HT1080 IDH1KD tx: inactive

How did CN(C(=O)COC(=O)/C=C/c1ccc2ccccc2n1)c1c(N)n(Cc2ccccc2)c(=O)[nH]c1=O do in these assays?
TGFb inhibitor: inactive; IL1B secr inh: -56; Giardia killer: inactive; HepG2 tox: inactive; HT1080-NT tox: inactive; HT1080 IDH1KD tx: inactive

What do the screens show for `COc1cccc(C(=O)N2CCN(C(=O)COc3ccc4ccccc4c3)CC2)c1`?
TGFb inhibitor: inactive; IL1B secr inh: inactive; Giardia killer: inactive; HepG2 tox: inactive; HT1080-NT tox: inactive; HT1080 IDH1KD tx: inactive

How did O=S(=O)(c1ccc(F)cc1)N1CCN(CC(O)COc2ccccc2F)CC1 (stereo unspecified) do in these assays?
TGFb inhibitor: inactive; IL1B secr inh: inactive; Giardia killer: inactive; HepG2 tox: inactive; HT1080-NT tox: inactive; HT1080 IDH1KD tx: inactive

Results for Cn1cccc/c1=N\c1cccc[n+]1C ?
TGFb inhibitor: inactive; IL1B secr inh: inactive; Giardia killer: inactive; HepG2 tox: inactive; HT1080-NT tox: inactive; HT1080 IDH1KD tx: 23µM

How did O=C(CCSc1nnc(-c2ccncc2)o1)Nc1ccc(Cl)cc1 do in these assays?
TGFb inhibitor: inactive; IL1B secr inh: inactive; Giardia killer: inactive; HepG2 tox: inactive; HT1080-NT tox: inactive; HT1080 IDH1KD tx: inactive

How did O=C(CSc1nnc(Nc2ccccc2F)s1)NC(=O)CN1CCCC1=O do in these assays?
TGFb inhibitor: inactive; IL1B secr inh: inactive; Giardia killer: inactive; HepG2 tox: inactive; HT1080-NT tox: inactive; HT1080 IDH1KD tx: inactive

What do the screens show for `COc1cccc(C2=CC(c3cccs3)n3nnnc3N2)c1` (stereo unspecified)?
TGFb inhibitor: inactive; IL1B secr inh: inactive; Giardia killer: inactive; HepG2 tox: inactive; HT1080-NT tox: 8.2µM; HT1080 IDH1KD tx: 8.2µM

Results for COc1ccccc1CCn1cnc(-c2ccc(OC)c(OC)c2)c1C(C)C ?
IL1B secr inh: -51.3; HT1080-NT tox: 23.1µM; HT1080 IDH1KD tx: inconclusive

Results for Cc1ccc(SCc2nc3ccccc3n2CC(=O)Nc2ccc(Cl)cc2)cc1 ?
TGFb inhibitor: inconclusive; IL1B secr inh: inactive; Giardia killer: inactive; HepG2 tox: inactive; HT1080-NT tox: inconclusive; HT1080 IDH1KD tx: inconclusive

How did C[C@@H]1CN([C@H](C)CO)C(=O)CCCn2nncc2CO[C@@H]1CN(C)S(=O)(=O)c1cn(C)cn1 do in these assays?
TGFb inhibitor: inactive; IL1B secr inh: inactive; HepG2 tox: 11µM; HT1080-NT tox: inactive; HT1080 IDH1KD tx: inactive

Results for CCOC(=O)C1=C(CN2CCN(c3ccc(Cl)cc3)CC2)NC(=O)NC1c1ccc(F)cc1 (stereo unspecified) ?
TGFb inhibitor: 15.8µM; HepG2 tox: inactive

What do the screens show for `COc1ccccc1-c1noc2c1C(=O)N(C(=O)OC(C)(C)C)CC2`?
TGFb inhibitor: inactive; IL1B secr inh: inactive; HepG2 tox: inactive; HT1080-NT tox: inactive; HT1080 IDH1KD tx: inactive

What do the screens show for `CCn1c(CCNC(=O)c2ccc(OC)cc2)nnc1SCc1ccc(Cl)c(Cl)c1`?
TGFb inhibitor: inconclusive; IL1B secr inh: inactive; Giardia killer: inactive; HepG2 tox: inactive; HT1080-NT tox: inactive; HT1080 IDH1KD tx: inactive

What do the screens show for `CN(C)c1ccc(P(=O)(COc2ccc([N+](=O)[O-])cc2)c2ccc(N(C)C)cc2)cc1`?
TGFb inhibitor: inactive; IL1B secr inh: inactive; Giardia killer: inactive; HepG2 tox: inactive; HT1080-NT tox: inconclusive; HT1080 IDH1KD tx: inconclusive

What do the screens show for `O=S(=O)(NCc1ccc(Cl)cc1)c1ccc2[nH]c3c(c2c1)CCCC3`?
TGFb inhibitor: 16µM; HepG2 tox: 16µM

How did COc1ccc(C(=O)NCc2ccco2)cc1S(=O)(=O)N1CCOCC1 do in these assays?
TGFb inhibitor: inactive; IL1B secr inh: inactive; Giardia killer: inactive; HepG2 tox: inactive; HT1080-NT tox: inactive; HT1080 IDH1KD tx: inactive

How did N=c1n(CC(=O)c2ccc([N+](=O)[O-])cc2)c2ccccc2n1Cc1ccccc1Cl do in these assays?
TGFb inhibitor: inactive; IL1B secr inh: -60; Giardia killer: inactive; HepG2 tox: inactive; HT1080-NT tox: inactive; HT1080 IDH1KD tx: inactive

How did Cc1noc(C)c1/C=N/Nc1ccccn1 do in these assays?
TGFb inhibitor: inactive; IL1B secr inh: -70; Giardia killer: inactive; HepG2 tox: inactive; HT1080-NT tox: inactive; HT1080 IDH1KD tx: inactive

What do the screens show for `Cc1ccc2c(C(=O)CCl)c(C)[nH]c2c1`?
TGFb inhibitor: inconclusive; IL1B secr inh: -98; Giardia killer: inconclusive; HepG2 tox: inactive; HT1080-NT tox: inconclusive; HT1080 IDH1KD tx: 21µM

What do the screens show for `COc1ccc(-n2nnnc2-c2cccc(OC)c2)cc1`?
TGFb inhibitor: inactive; IL1B secr inh: inactive; Giardia killer: inactive; HepG2 tox: inactive; HT1080-NT tox: inconclusive; HT1080 IDH1KD tx: 1.64µM

Results for O=C(NC1CCCCC1)C(c1ccc2ncccc2c1)N(Cc1ccc2c(c1)OCO2)C(=O)c1cccs1 (stereo unspecified) ?
TGFb inhibitor: inactive; IL1B secr inh: -69.2; Giardia killer: inactive; HepG2 tox: inactive; HT1080-NT tox: inconclusive; HT1080 IDH1KD tx: inconclusive
